# The supplement of paper PMC4466140
# Legend:
# Experiment in all cases: SPOT peptide array binding signal intensity (averaged, normalized) (arbitrary units (background-subtracted, floor 0; scale differs between SH3 domains)); higher = stronger binding of the SH3 domain to the peptide
# [1] = target: ScBbc1
# Summary of the method: (§1)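 GST-fused SH3 domains, from four yeast species, were produced in E. coli BL21(DE3) and captured on glutathione Sepharose. Membranes of cellulose carrying synthetic 15-mer peptides, in which cysteines had been replaced by serines, were exposed to each domain at 10 μg/ml overnight at 4°C in TBS-based blocking buffer. After anti-GST antibody, an HRP anti-mouse secondary and luminol, spots were imaged and quantified using Genespotter. Binding signal is normalized and background-subtracted spot intensity, averaged over replicates, in arbitrary units that differ between domains.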
# [2] = target: ScBem1-D1
# Summary of the method: as §1
# [3] = target: ScBzz1-D1
# Summary of the method: as §1
# [4] = target: ScBzz1-D2
# Summary of the method: as §1
# [5] = target: ScCyk3
# Summary of the method: as §1
# [6] = target: ScFus1
# Summary of the method: as §1
# [7] = target: ScHof1
# Summary of the method: as §1
# [8] = target: ScHse1
# Summary of the method: as §1
# [9] = target: ScLsb1
# Summary of the method: as §1
# [10] = target: ScLsb2
# Summary of the method: as §1
# [11] = target: ScLsb3
# Summary of the method: as §1
# [12] = target: ScLsb4
# Summary of the method: as §1
# [13] = target: ScMyo3
# Summary of the method: as §1
# [14] = target: ScMyo5
# Summary of the method: as §1
# [15] = target: ScNbp2
# Summary of the method: as §1
# [16] = target: ScPex13
# Summary of the method: as §1
# [17] = target: ScRvs167
# Summary of the method: as §1
# [18] = target: ScSho1
# Summary of the method: as §1
# [19] = target: ScSla1-D1-D2
# Summary of the method: as §1
# [20] = target: ScSla1-D3
# Summary of the method: as §1
# [21] = target: SpAbp1-D1
# Summary of the method: as §1
# [22] = target: SpBbc1
# Summary of the method: as §1
# [23] = target: SpBzz1-D1
# Summary of the method: as §1
# [24] = target: SpBzz1-D2
# Summary of the method: as §1
# [25] = target: SpCyk3
# Summary of the method: as §1
# [26] = target: SpHof1
# Summary of the method: as §1
# [27] = target: SpHof1-2
# Summary of the method: as §1
# [28] = target: SpHof1-3
# Summary of the method: as §1
# [29] = target: SpHse1
# Summary of the method: as §1
# [30] = target: SpLsb1
# Summary of the method: as §1
# [31] = target: SpLsb4
# Summary of the method: as §1
# [32] = target: SpMyo1
# Summary of the method: as §1
# [33] = target: SpNbp2
# Summary of the method: as §1
# [34] = target: SpPex13
# Summary of the method: as §1
# [35] = target: SpRvs167
# Summary of the method: as §1
# [36] = target: SpSla1-D1-D2
# Summary of the method: as §1
# [37] = target: SpSla1-D3
# Summary of the method: as §1
binder,measurement,setting,value
VATSTSPKLPPRGKQ,SPOT peptide array binding signal intensity,[1],18.8
same,SPOT peptide array binding signal intensity,[2],≤ 0
same,SPOT peptide array binding signal intensity,[3],61.5
same,SPOT peptide array binding signal intensity,[4],17.5
same,SPOT peptide array binding signal intensity,[5],≤ 0
same,SPOT peptide array binding signal intensity,[6],2.5
same,SPOT peptide array binding signal intensity,[7],3.25
same,SPOT peptide array binding signal intensity,[8],3
same,SPOT peptide array binding signal intensity,[9],268
same,SPOT peptide array binding signal intensity,[10],31
same,SPOT peptide array binding signal intensity,[11],6600
same,SPOT peptide array binding signal intensity,[12],3830
same,SPOT peptide array binding signal intensity,[13],≤ 0
same,SPOT peptide array binding signal intensity,[14],3.25
same,SPOT peptide array binding signal intensity,[15],5
same,SPOT peptide array binding signal intensity,[16],882
same,SPOT peptide array binding signal intensity,[17],2350
same,SPOT peptide array binding signal intensity,[18],40.5
same,SPOT peptide array binding signal intensity,[19],17
same,SPOT peptide array binding signal intensity,[20],≤ 0
same,SPOT peptide array binding signal intensity,[21],97
same,SPOT peptide array binding signal intensity,[22],0.25
same,SPOT peptide array binding signal intensity,[23],286
same,SPOT peptide array binding signal intensity,[24],≤ 0
same,SPOT peptide array binding signal intensity,[25],≤ 0
same,SPOT peptide array binding signal intensity,[26],1.25
same,SPOT peptide array binding signal intensity,[27],0.5
same,SPOT peptide array binding signal intensity,[28],61.2
same,SPOT peptide array binding signal intensity,[29],0.5
same,SPOT peptide array binding signal intensity,[30],623
same,SPOT peptide array binding signal intensity,[31],6830
same,SPOT peptide array binding signal intensity,[32],≤ 0
same,SPOT peptide array binding signal intensity,[33],≤ 0
same,SPOT peptide array binding signal intensity,[34],2
same,SPOT peptide array binding signal intensity,[35],3730
same,SPOT peptide array binding signal intensity,[36],2
same,SPOT peptide array binding signal intensity,[37],≤ 0
